In PubChem BioAssay (EPA / NIEHS):
“And” between values parts separate entries of the source, which are not always exact repeats. Equal values may be shown once. Some structures have more than one record in an assay (separate samples or runs), and their calls can disagree. The source made the active and inactive calls. How the source made its calls: active means hit-call score of the fitted dose curve at least 0.9, where 1 is the maximum; inactive means score below 0.9.

Tests used:
[1] = APR_HepG2_P-H2AX_72hr: Apredica 72-hour HepG2 Assay for H2AX Phosphorylation (AID 2282916); settings: imaging, actives raise or lower the signal;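 further: phospho-histone H2A.x immunostain intensity per cell marking DNA damage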
In short: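 Human hepatoma HepG2 cells are dosed across ten concentrations (0.39 to 200 uM, 0.5% v/v DMSO) and incubated 72 hr. Phospho-histone H2A.x is then detected by antibody staining alongside c-Jun and Hoechst, and quantified by automated fluorescence imaging.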

[2] = APR_HepG2_MitoMembPot_72hr: Apredica 72-hour HepG2 Assay for Mitochondrial Membrane Potential (AID 2282917); settings: imaging, actives raise or lower the signal
In short: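 HepG2 cells exposed 72 h to compounds at 0.39–200 uM (0.5% v/v DMSO, duplicates); MitoTracker Red CMXRos 250 nM loaded 30 min before 3.7% formaldehyde fixation, imaged by HCS fluorescence. Bidirectional fit versus DMSO.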

[3] = APR_HepG2_MitoticArrest_72hr: Apredica 72-hour HepG2 Assay for Mitotic Arrest (AID 2282918); settings: high-content imaging, actives raise or lower the signal
In short: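 Using high-content imaging of fixed HepG2 cells, phospho-histone H3 signal was measured following a 72 hr incubation with ten-point compound dilutions up to 200 uM. DMSO served as the negative control and baseline for bidirectional curve fitting.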

[4] = APR_HepG2_MicrotubuleCSK_72hr: Apredica 72-hour HepG2 Assay for Microtubule CSK Stabilty (AID 2282919); settings: HepG2 microtubule cytoskeleton, high-content imaging, actives raise or lower the signal
In short: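 Ten-point dosing (0.39–200 uM, 0.5% DMSO) of HepG2 for 72 hr, with taxol as the cytoskeletal positive control. The cells were formaldehyde-fixed and then stained with alpha-tubulin/Cy5 and Hoechst. Imaging at 20x used a −2 um Z offset for tubulin.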

[5] = APR_HepG2_P-H2AX_24hr: Apredica 24-hour HepG2 Assay for H2AX Phosphorylation (AID 2282920); settings: high-content imaging, actives raise or lower the signal
In short: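 Human HepG2 liver cells, treated 24 hr with test chemicals (0.39–200 uM, final DMSO 0.5% v/v), are fixed and co-stained for phospho-H2A.x and c-Jun with Hoechst. Imaged intensity is fitted in both directions against DMSO controls.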

[6] = APR_HepG2_StressKinase_72hr: Apredica 72-hour HepG2 Assay for Stress Kinase (AID 2282921); settings: HepG2 stress kinase (phospho-c-Jun) imaging, actives raise or lower the signal
In short: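 After a 72 h compound treatment spanning 0.39 to 200 uM, formaldehyde-fixed cells are labelled for phosphorylated c-Jun and nuclei, imaged by automated fluorescence microscopy, and activity is fitted in both directions relative to DMSO controls.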

[7] = APR_HepG2_p53Act_72hr: Apredica 72-hour HepG2 Assay for p53 Activation (AID 2282923); settings: high-content imaging, actives raise or lower the signal;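 further: average cellular p53 protein immunofluorescence intensity in HepG2 cells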
In short: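 Imaging-based endpoint: after 72 hr compound exposure (up to 200 uM, 0.5% DMSO), fixed and permeabilized monolayers were labelled with anti-p53 antibody and imaged; signal change in either direction was fitted relative to DMSO controls.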

[8] = APR_HepG2_MitoMass_72hr: Apredica 72-hour HepG2 Assay for Mitochondrial Mass (AID 2282924); settings: high-content imaging, actives raise or lower the signal;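 further: MitoTracker Red CMXRos stain intensity per cell imaged as mitochondrial mass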
In short: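 Steps: treat HepG2 72 hr (0.39–200 uM, duplicate wells); load MitoTracker Red CMXRos, 250 nM, 30 min; fix with 3.7% formaldehyde, permeabilise with 0.5% Triton X-100; capture images, nuclei via Hoechst 33342; fit bidirectionally against DMSO.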

[9] = APR_HepG2_NuclearSize_72hr: Apredica 72-hour HepG2 Assay for Nuclear Size (AID 2282925); settings: high-content imaging, actives raise or lower the signal
In short: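 Compounds (0.39–200 uM, final DMSO 0.5%) were applied to HepG2 for 72 hr. Cells were then formaldehyde-fixed, permeabilized and labelled with Hoechst 33342. Nuclear diameter was quantified from six images per well.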

[10] = ATG_CRE_CIS: Attagene CIS-FACTORIAL HepG2 Assay for human cAMP Responsive Element (CRE) binding protein 3 (AID 2282926); settings: HepG2 CRE cis-reporter, Attagene multiplexed mRNA; actives raise or lower the signal
In short: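 Liver-derived HepG2, transfected with a CRE-containing reporter panel, exposed 24 h; transcript levels sized and quantified by capillary electrophoresis of labelled amplicons; signal changes either way referenced to vehicle.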

[11] = target: CCAAT/enhancer-binding protein beta (Homo sapiens) (UniProt P17676); test: ATG_C_EBP_CIS: Attagene CIS-FACTORIAL HepG2 Assay for human CCAAT/Enhancer Binding Protein (C/EBP) beta (AID 2282927); settings: HepG2 Attagene cis-factorial transcription factor reporter; actives raise or lower the signal
Chain of CCAAT/enhancer-binding protein beta (Homo sapiens) (P17676 whole entry, looked up): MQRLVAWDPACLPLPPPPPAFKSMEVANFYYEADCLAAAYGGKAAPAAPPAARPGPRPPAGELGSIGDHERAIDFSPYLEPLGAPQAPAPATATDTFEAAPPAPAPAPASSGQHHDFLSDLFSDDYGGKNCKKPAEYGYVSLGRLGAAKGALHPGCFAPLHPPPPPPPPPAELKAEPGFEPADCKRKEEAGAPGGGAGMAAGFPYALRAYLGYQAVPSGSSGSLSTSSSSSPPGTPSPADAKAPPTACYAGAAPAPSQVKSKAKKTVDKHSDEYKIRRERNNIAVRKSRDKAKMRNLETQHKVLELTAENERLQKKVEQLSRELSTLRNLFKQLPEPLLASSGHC
In short: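 Following a 24 h incubation with test chemical, transfected HepG2 cells yielded RNA whose reporter transcripts were quantified by RT-PCR and fluorescent capillary electrophoresis, with DMSO serving as baseline for bidirectional fitting.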

[12] = ATG_CMV_CIS: Attagene CIS-FACTORIAL HepG2 Assay for human CMV (Internal Marker) (AID 2282928); settings: HepG2 CMV promoter reporter, transcription factor profiling; actives raise or lower the signal;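 further: endpoint acts as a background internal control marker rather than a target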
In short: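 Fluorescence intensity of RT-PCR-derived reporter fragments, resolved by capillary electrophoresis, gives the signal. HepG2 liver cells bearing transfected cis-element reporters were treated 24 h; activity in either direction was fit relative to DMSO-treated controls.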

[13] = ATG_DR4_LXR_CIS: Attagene CIS-FACTORIAL HepG2 Assay for human Liver X Receptor (LXR), DR4 submotif (AID 2282929); settings: HepG2 Attagene DR4 cis-reporter, mRNA transcription; actives raise or lower the signal
In short: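 After transient transfection with multiplexed cis-promoter reporter units, HepG2 cells received test chemicals for 24 h. Reporter mRNA induction, detected by fluorescence after RT-PCR and capillary electrophoresis, was scored relative to DMSO.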

[14] = target: Aryl hydrocarbon receptor (Homo sapiens) (UniProt P35869); test: ATG_Ahr_CIS: Attagene CIS-FACTORIAL HepG2 Assay for human Aryl Hydrocarbon Receptor (Ahr) (AID 2282930); settings: HepG2 AhR cis-factorial reporter transcription; actives raise or lower the signal
Chain of Aryl hydrocarbon receptor (Homo sapiens) (P35869 whole entry, looked up): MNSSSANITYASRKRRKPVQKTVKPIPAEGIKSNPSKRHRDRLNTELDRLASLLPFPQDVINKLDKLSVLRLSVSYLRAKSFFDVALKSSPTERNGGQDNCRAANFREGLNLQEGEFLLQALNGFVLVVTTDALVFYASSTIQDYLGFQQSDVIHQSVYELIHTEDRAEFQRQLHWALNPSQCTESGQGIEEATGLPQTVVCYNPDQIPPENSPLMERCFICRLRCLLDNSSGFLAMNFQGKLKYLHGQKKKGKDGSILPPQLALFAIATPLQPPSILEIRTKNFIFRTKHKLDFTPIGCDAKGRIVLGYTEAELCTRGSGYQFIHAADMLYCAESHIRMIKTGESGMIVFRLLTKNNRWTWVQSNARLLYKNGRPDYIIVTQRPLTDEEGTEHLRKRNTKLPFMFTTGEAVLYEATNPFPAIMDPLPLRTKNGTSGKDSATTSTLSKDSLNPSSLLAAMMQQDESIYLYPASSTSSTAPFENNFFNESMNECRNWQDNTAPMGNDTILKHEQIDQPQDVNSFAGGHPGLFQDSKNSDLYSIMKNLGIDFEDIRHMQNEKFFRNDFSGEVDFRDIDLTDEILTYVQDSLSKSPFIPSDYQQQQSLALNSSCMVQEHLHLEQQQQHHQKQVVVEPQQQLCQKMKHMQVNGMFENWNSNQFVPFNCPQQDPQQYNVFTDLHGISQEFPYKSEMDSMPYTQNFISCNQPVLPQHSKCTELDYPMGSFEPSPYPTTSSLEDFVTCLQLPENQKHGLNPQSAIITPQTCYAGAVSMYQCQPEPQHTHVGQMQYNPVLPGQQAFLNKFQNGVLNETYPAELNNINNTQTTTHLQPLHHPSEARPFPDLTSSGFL
In short: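 Values derive from bidirectional fitting against DMSO negative control. Underlying signal: cis-element reporter mRNA in transiently transfected HepG2, harvested 24 h post-dose and measured by RT-PCR plus capillary electrophoresis.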

[15] = ATG_AP_2_CIS: Attagene CIS-FACTORIAL HepG2 Assay for human Activator Protein 2 (AP-2) (AID 2282932); settings: HepG2 AP-2 cis-reporter, Attagene transcription factor profiling; actives raise or lower the signal
In short: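 Cells (HepG2) transfected with promoter-driven reporter constructs, treated 24 h. Total RNA reverse-transcribed, reporter cDNA PCR-amplified, FAM-labelled by primer extension, digested, resolved by capillary electrophoresis. Activity fitted both directions versus DMSO.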

[16] = ATG_BRE_CIS: Attagene CIS-FACTORIAL HepG2 Assay for human Bone Morphogenetic Protein (BMP) Response Element (BRE) (AID 2282933); settings: HepG2 BMP response element reporter, Attagene transcription factor profiling; actives raise or lower the signal
In short: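 HepG2 cells transiently transfected with CIS reporter units (endogenous TF activity, BMP response element), dosed 24 h. Reporter mRNA quantified by RT-PCR, fluorescent labelling and capillary electrophoresis; bidirectional fit vs DMSO baseline.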

[17] = target: Retinoic acid receptor alpha (Homo sapiens) (UniProt P10276); test: ATG_DR5_RAR_CIS: Attagene CIS-FACTORIAL HepG2 Assay for human Retinoic Acid Receptor Alpha (RARE), DR5 submotif (AID 2282934); settings: HepG2 Attagene cis-factorial RARE DR5 reporter, mRNA; actives raise or lower the signal
Chain of Retinoic acid receptor alpha (Homo sapiens) (P10276 whole entry, looked up): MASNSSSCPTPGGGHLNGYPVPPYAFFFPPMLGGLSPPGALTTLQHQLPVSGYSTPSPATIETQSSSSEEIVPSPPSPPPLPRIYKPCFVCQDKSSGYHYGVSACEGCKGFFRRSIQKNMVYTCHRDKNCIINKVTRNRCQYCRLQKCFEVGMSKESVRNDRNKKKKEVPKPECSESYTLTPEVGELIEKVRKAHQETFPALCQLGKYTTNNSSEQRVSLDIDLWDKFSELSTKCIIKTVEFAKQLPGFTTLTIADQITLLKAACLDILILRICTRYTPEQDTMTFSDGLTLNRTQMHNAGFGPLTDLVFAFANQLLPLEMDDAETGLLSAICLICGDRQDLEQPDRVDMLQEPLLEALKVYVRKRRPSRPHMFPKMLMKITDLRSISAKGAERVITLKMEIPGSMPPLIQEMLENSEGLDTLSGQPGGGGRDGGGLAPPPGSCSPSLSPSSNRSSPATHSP
In short: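 Endpoint fitted in both directions relative to DMSO as negative control. It reflects DR5 cis-element reporter mRNA induction in transiently transfected HepG2 cells, measured 24 h after dosing through RT-PCR and fluorescent capillary electrophoresis.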

[18] = target: Transcription factor E2F1 (Homo sapiens) (UniProt Q01094); test: ATG_E2F_CIS: Attagene CIS-FACTORIAL HepG2 Assay for human E2F Transcription Factor 1 (AID 2282935); settings: HepG2 Attagene cis-reporter, E2F reporter RNA transcripts; actives raise or lower the signal
Chain of Transcription factor E2F1 (Homo sapiens) (Q01094 whole entry, looked up): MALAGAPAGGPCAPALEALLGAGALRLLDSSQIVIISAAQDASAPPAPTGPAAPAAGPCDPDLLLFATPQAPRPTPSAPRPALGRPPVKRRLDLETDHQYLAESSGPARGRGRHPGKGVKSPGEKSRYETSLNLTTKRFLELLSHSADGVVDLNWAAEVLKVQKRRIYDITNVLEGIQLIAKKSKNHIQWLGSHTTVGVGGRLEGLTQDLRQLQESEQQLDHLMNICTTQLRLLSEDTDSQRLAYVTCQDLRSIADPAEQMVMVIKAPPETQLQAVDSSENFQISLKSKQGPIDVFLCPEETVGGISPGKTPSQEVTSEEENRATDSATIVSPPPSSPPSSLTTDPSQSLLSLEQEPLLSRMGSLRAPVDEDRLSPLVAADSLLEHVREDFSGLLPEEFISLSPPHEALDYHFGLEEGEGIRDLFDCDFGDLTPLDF
In short: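 First, HepG2 cells were transfected with reporter transcription units. Next, they were dosed for 24 h. Then RNA was isolated, converted to cDNA, PCR-amplified, FAM-labeled, HpaI-digested and analyzed by capillary electrophoresis.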

[19] = ATG_AP_1_CIS: Attagene CIS-FACTORIAL HepG2 Assay for human Activator Protein 1 (AP-1) (AID 2282931); settings: HepG2 Attagene cis-factorial AP-1 reporter mRNA; actives raise or lower the signal
In short: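 After 24 h incubation with test chemical, RNA from transfected HepG2 cells was reverse-transcribed, amplified, fluorescently labelled and digested before capillary electrophoresis. Reporters were driven by cis-regulatory promoters; activity fitted bidirectionally versus DMSO.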

Measured: AC50

Oc1ccc(C(c2ccc(O)cc2)(C(F)(F)F)C(F)(F)F)cc1
inactive: [1] | [2] | [3] | [4] | [5] | [6] | [7] | [8] | [9] | [10] | [11] | [12] | [13] | [14] | [15] | [16]
active: [10] 11.1 µM and 18.5 µM | [12] 7.18 µM and 8.05 µM | [13] 11.1 µM and 12.8 µM and 8.79 µM | [14] 11.1 µM and 5.94 µM and 13.3 µM | [16] 16 µM

CCC(=O)O[C@H]1CC[C@H]2[C@@H]3CCC4=CC(=O)CC[C@]4(C)[C@H]3CC[C@]12C
active: [1] 86.5 µM | [2] 114 µM | [3] 65 µM | [4] 158 µM | [5] 108 µM | [7] 89.9 µM | [8] 92.1 µM | [9] 50.8 µM | [10] 144 µM [middle of 4 runs] | [12] 72.9 µM and 100 µM | [13] 170 µM and 169 µM and 162 µM | [14] 38.6 µM | [16] 149 µM and 100 µM and 160 µM
inactive: [6] | [11] | [12] | [13] | [14] | [15] | [16] | [17]

O=C(N[C@H]1CN2CCC1CC2)c1cc2ccoc2cn1
inactive: [1] | [2] | [3] | [4] | [5] | [6] | [7] | [8] | [9] | [10] | [11] | [12] | [13] | [14] | [15] | [16] | [17] | [18]

Oc1ccc(Cl)cc1Cl
inactive: [1] | [2] | [3] | [4] | [5] | [6] | [7] | [8] | [9] | [10] | [11] | [12] | [13] | [14] | [15] | [16] | [17]

Cc1ccc(O)c(C)c1
inactive: [1] | [2] | [3] | [4] | [5] | [6] | [7] | [8] | [9] | [10] | [11] | [12] | [13] | [14] | [15] | [16] | [17]

C=CC(=O)NCNC(=O)C=C
inactive: [1] | [2] | [3] | [4] | [5] | [6] | [7] | [8] | [9] | [10] | [11] | [12] | [13] | [14] | [19] | [15] | [16] | [17] | [18]

O=NN(c1ccccc1)c1ccccc1
active: [2] 0.0668 µM | [19] 118 µM
inactive: [1] | [3] | [4] | [5] | [6] | [7] | [8] | [9] | [10] | [11] | [12] | [13] | [14] | [15] | [16] | [17]

O=C(NC(=O)c1c(F)cccc1F)Nc1cc(Cl)c(OC(F)(F)C(F)F)c(Cl)c1
active: [3] 16.9 µM | [7] 6.27 µM
inactive: [1] | [2] | [4] | [5] | [6] | [8] | [9] | [10] | [11] | [12] | [13] | [14] | [19] | [15] | [16] | [17] | [18]

CCNc1nc(NC(C)C)nc(SC)n1
active: [2] 59.6 µM
inactive: [1] | [3] | [4] | [5] | [6] | [8] | [9] | [10] | [11] | [12] | [13] | [14] | [15] | [16]

O=C(O)C(F)(F)C(F)(F)C(F)(F)C(F)(F)C(F)(F)F
inactive: [1] | [2] | [3] | [4] | [5] | [6] | [7] | [8] | [9] | [10] | [11] | [12] | [13] | [14] | [15] | [16] | [17]

Clc1ccc(C(Cl)(Cl)Cl)cc1
inactive: [1] | [2] | [3] | [4] | [5] | [6] | [7] | [8] | [9] | [10] | [11] | [12] | [13] | [14] | [15] | [16] | [17] | [18]
